# Legend:
# Assay in all cases: DAPPL (digital affinity profiling via proximity ligation, sequencing); 10 mM Tris-HCl pH 7.5, 50 mM NaCl, 1 mM DTT, 4% glycerol, room temperature, 30 min; GST-TFs on glutathione beads, 16-mer random dsDNA library, 0.1% formaldehyde crosslink after washing; high values mean tight binding
# Details in all cases: protein: recombinant; tags: N-terminal GST; dsDNA, one strand shown
# ERF = target: T1, ERF (Homo sapiens, UniProt P50548 1-548)
# T1 sequence: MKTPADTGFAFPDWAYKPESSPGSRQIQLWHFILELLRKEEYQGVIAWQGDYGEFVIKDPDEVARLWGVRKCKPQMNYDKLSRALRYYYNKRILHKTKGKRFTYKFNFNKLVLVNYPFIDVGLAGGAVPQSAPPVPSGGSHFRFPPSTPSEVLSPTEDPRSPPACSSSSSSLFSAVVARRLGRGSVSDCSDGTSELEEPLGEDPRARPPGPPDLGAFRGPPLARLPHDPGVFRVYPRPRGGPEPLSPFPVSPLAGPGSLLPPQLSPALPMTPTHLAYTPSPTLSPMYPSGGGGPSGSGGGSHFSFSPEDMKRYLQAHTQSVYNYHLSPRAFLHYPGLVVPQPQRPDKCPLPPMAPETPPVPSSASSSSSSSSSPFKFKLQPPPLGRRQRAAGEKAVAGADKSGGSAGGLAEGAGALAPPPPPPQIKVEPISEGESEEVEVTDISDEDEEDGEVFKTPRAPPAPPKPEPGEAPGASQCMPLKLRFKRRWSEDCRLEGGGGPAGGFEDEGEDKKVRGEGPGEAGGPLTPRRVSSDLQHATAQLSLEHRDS
# Method in brief: (§1)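 Each value of binding signal is a hexamer's read frequency for a factor divided by the same hexamer's frequency in the tag-only sample. Barcoded, bead-captured GST fusions of human transcription factors made in yeast were pooled with that sample and incubated with 200 nmole of a random double-stranded 16-mer DNA library in Tris/NaCl/DTT/glycerol buffer at room temperature for 30 min. Washing, 0.1% formaldehyde crosslinking, proximity ligation, PCR and Illumina NextSeq500 sequencing followed.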
# ETV3L = target: T2, ETV3L (Homo sapiens, UniProt Q6ZN32 1-361)
# T2 sequence: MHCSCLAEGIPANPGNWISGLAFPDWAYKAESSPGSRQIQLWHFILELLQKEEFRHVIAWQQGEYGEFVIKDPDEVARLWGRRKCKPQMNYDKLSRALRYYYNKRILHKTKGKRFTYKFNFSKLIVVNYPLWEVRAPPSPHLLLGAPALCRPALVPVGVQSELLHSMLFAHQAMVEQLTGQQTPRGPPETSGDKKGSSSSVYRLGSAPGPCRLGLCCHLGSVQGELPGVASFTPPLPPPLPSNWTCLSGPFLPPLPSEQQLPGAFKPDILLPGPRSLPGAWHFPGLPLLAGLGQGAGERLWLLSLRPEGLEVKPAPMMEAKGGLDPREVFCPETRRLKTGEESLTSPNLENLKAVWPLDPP
# Method in brief: as §1
# ETS2 = target: T3, ETS2 (Homo sapiens, UniProt P15036 1-469)
# T3 sequence: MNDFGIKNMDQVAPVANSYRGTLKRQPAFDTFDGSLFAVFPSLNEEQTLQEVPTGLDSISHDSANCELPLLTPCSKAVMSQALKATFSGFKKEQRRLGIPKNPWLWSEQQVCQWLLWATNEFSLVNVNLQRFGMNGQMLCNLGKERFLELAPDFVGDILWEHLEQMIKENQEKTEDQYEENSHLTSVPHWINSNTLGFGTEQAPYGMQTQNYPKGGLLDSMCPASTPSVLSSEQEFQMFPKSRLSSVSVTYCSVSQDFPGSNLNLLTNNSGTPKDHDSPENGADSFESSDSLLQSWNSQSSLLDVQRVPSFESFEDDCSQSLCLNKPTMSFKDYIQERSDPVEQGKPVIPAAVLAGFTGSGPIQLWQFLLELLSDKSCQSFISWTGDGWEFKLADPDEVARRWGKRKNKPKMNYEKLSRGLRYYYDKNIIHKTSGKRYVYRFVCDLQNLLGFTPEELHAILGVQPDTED
# Method in brief: as §1
# ETV7 = target: T4, ETV7 (Homo sapiens, UniProt Q9Y603 1-341)
# T4 sequence: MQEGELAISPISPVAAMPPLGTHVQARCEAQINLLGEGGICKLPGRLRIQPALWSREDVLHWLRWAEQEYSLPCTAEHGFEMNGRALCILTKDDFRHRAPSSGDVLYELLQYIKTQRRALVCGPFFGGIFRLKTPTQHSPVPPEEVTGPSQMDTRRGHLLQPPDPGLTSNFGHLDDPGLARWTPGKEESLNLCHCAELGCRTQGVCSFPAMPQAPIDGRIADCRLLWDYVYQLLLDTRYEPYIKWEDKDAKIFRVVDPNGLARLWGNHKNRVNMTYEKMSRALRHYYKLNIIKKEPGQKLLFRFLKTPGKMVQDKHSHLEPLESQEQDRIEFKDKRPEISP
# Method in brief: as §1
# ELF5 = target: T5, ELF5 (Homo sapiens, UniProt Q9UKW6-2 1-255)
# T5 sequence: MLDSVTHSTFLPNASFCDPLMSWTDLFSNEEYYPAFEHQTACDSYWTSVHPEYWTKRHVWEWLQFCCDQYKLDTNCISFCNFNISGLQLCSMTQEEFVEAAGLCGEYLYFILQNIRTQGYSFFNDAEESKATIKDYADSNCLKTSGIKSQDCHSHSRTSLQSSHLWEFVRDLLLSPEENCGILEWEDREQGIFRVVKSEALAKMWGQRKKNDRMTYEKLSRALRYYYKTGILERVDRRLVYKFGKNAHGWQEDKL
# Method in brief: as §1
# ETV3 = target: T6, ETV3 (Homo sapiens, UniProt P41162-2 1-143)
# T6 sequence: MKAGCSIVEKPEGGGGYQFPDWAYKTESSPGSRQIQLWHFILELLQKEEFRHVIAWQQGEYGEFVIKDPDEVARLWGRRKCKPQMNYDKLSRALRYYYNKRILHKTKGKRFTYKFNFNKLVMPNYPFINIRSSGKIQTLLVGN
# Method in brief: as §1
# ETV6 = ETV6 (Homo sapiens, UniProt P41212 1-452)
# Chain of ETV6 (P41212 whole entry): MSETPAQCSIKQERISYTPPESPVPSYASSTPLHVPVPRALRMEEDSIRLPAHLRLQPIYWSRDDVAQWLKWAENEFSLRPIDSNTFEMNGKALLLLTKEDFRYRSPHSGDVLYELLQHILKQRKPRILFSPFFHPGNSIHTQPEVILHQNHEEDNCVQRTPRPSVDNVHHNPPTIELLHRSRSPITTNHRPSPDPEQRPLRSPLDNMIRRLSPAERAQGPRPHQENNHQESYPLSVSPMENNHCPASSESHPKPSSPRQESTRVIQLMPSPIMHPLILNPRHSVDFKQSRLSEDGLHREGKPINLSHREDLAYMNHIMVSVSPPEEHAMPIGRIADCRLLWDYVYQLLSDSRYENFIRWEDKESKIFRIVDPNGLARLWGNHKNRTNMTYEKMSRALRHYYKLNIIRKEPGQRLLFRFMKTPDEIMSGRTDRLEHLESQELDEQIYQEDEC
# Method in brief: as §1
# SPDEF = target: T7, SPDEF (Homo sapiens, UniProt O95238 1-335)
# T7 sequence: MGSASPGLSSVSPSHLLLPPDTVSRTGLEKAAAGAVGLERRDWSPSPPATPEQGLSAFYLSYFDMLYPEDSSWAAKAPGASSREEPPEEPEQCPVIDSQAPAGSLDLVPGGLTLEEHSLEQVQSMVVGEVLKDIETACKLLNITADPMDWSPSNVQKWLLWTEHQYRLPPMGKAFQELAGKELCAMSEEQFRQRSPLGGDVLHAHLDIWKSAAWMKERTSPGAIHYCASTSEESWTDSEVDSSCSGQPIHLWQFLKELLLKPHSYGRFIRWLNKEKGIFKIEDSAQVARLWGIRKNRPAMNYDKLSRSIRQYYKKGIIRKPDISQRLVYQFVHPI
# Method in brief: as §1
Sequence,binding signal (ERF),binding signal (ETV3L),binding signal (ETS2),binding signal (ETV7),binding signal (ELF5),binding signal (ETV3),binding signal (ETV6),binding signal (SPDEF)
GAATCT,"1.17 fold enrichment (6-mer frequency, TF over GST control)","1.05 fold enrichment (6-mer frequency, TF over GST control)","1.08 fold enrichment (6-mer frequency, TF over GST control)","1.03 fold enrichment (6-mer frequency, TF over GST control)","1.07 fold enrichment (6-mer frequency, TF over GST control)","1.13 fold enrichment (6-mer frequency, TF over GST control)","1.06 fold enrichment (6-mer frequency, TF over GST control)",–
TAGTGC,"1.12 fold enrichment (6-mer frequency, TF over GST control)","1.05 fold enrichment (6-mer frequency, TF over GST control)","1.08 fold enrichment (6-mer frequency, TF over GST control)",–,–,"1.05 fold enrichment (6-mer frequency, TF over GST control)","1.12 fold enrichment (6-mer frequency, TF over GST control)","1.06 fold enrichment (6-mer frequency, TF over GST control)"
GCGCCC,"1.18 fold enrichment (6-mer frequency, TF over GST control)","1.2 fold enrichment (6-mer frequency, TF over GST control)","1.05 fold enrichment (6-mer frequency, TF over GST control)",–,–,"1.2 fold enrichment (6-mer frequency, TF over GST control)","1.03 fold enrichment (6-mer frequency, TF over GST control)","1.13 fold enrichment (6-mer frequency, TF over GST control)"
AGTTCT,"1.14 fold enrichment (6-mer frequency, TF over GST control)","1.12 fold enrichment (6-mer frequency, TF over GST control)","1.17 fold enrichment (6-mer frequency, TF over GST control)","1.11 fold enrichment (6-mer frequency, TF over GST control)","1.15 fold enrichment (6-mer frequency, TF over GST control)","1.18 fold enrichment (6-mer frequency, TF over GST control)","1.13 fold enrichment (6-mer frequency, TF over GST control)",–
TTTAGT,"1.03 fold enrichment (6-mer frequency, TF over GST control)","1.09 fold enrichment (6-mer frequency, TF over GST control)","1.04 fold enrichment (6-mer frequency, TF over GST control)",–,–,"1.11 fold enrichment (6-mer frequency, TF over GST control)","1.12 fold enrichment (6-mer frequency, TF over GST control)","1.04 fold enrichment (6-mer frequency, TF over GST control)"
TAGCAG,"1.11 fold enrichment (6-mer frequency, TF over GST control)","1.07 fold enrichment (6-mer frequency, TF over GST control)","1.02 fold enrichment (6-mer frequency, TF over GST control)","1.07 fold enrichment (6-mer frequency, TF over GST control)","1.05 fold enrichment (6-mer frequency, TF over GST control)",–,–,–
TGGTAG,"1.11 fold enrichment (6-mer frequency, TF over GST control)","1.02 fold enrichment (6-mer frequency, TF over GST control)","1.04 fold enrichment (6-mer frequency, TF over GST control)","1.18 fold enrichment (6-mer frequency, TF over GST control)","1.1 fold enrichment (6-mer frequency, TF over GST control)","1.1 fold enrichment (6-mer frequency, TF over GST control)",–,–
TCAATG,"1.11 fold enrichment (6-mer frequency, TF over GST control)","1.05 fold enrichment (6-mer frequency, TF over GST control)","1.06 fold enrichment (6-mer frequency, TF over GST control)",–,–,"1.06 fold enrichment (6-mer frequency, TF over GST control)","1.05 fold enrichment (6-mer frequency, TF over GST control)","1.12 fold enrichment (6-mer frequency, TF over GST control)"
TTATCA,"1.14 fold enrichment (6-mer frequency, TF over GST control)","1.15 fold enrichment (6-mer frequency, TF over GST control)","1.04 fold enrichment (6-mer frequency, TF over GST control)","1.03 fold enrichment (6-mer frequency, TF over GST control)","1.07 fold enrichment (6-mer frequency, TF over GST control)","1.09 fold enrichment (6-mer frequency, TF over GST control)","1 fold enrichment (6-mer frequency, TF over GST control)",–
TCTAGG,"1.03 fold enrichment (6-mer frequency, TF over GST control)","1.08 fold enrichment (6-mer frequency, TF over GST control)","1.02 fold enrichment (6-mer frequency, TF over GST control)","1.16 fold enrichment (6-mer frequency, TF over GST control)","1.07 fold enrichment (6-mer frequency, TF over GST control)","1.12 fold enrichment (6-mer frequency, TF over GST control)","1.02 fold enrichment (6-mer frequency, TF over GST control)",–
TTGAGG,"1.12 fold enrichment (6-mer frequency, TF over GST control)","1.03 fold enrichment (6-mer frequency, TF over GST control)","1.04 fold enrichment (6-mer frequency, TF over GST control)","1.03 fold enrichment (6-mer frequency, TF over GST control)","1.11 fold enrichment (6-mer frequency, TF over GST control)","1.12 fold enrichment (6-mer frequency, TF over GST control)","1.13 fold enrichment (6-mer frequency, TF over GST control)",–
